The structures appear in SMILES notation. Screen size: about 360,000 compounds; about 2,000 (0.56%) were called active.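 How the source made its calls: active means activation above the average of all compounds screened plus 3 SD, cutoff fixed separately per campaign (cut at about 7.5% in these data); inactive means the rest.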 For the sample, actives were picked, then their nearest neighbours and some compounds at random.

The test is described as follows: GAA850 frataxin promoter reporter upregulation – cell-based, luciferase luminescence, HEK293 lucGAA850, primary screen (AID 540364).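 Further: 0% = DMSO wells and 100% = 10 µM SAHA wells.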 The conditions noted are these: HEK293 lucGAA850 FXN promoter luciferase reporter, 24 h; at 6 µM; active compounds read high; percent of 10 µM SAHA response.
`COc1ccc(C)cc1NC(=O)CSc1nc(SC)ns1`: the activation is -0.57% (inactive).

Take `Cc1cccnc1CC(C)NC(=O)c1cc(COc2cncc(Cl)c2)on1` (centres undefined): the activation is 3.48% (inactive).

On to `COc1cc2c(cc1OC)C(C(=O)Nc1cc(C)c(OC)c(C)c1)CC(=O)N2` (centres undefined), for which the activation was 1.49% (inactive).

With `COc1ccccc1N(CC(=O)Nc1ccc(C)cc1Cl)S(=O)(=O)c1cccs1`, the activation was 0.98% (inactive).

Regarding `O=C(N/N=C/C=C/c1ccco1)c1cccs1`, the activation was 11.9% (active).

As to `O=C(Nc1ccc2c(c1)OCCO2)c1ccoc1`, the activation is 0.23% (inactive).

On to `NC(c1csc(NC(=O)Nc2ccccc2Oc2ccccc2)n1)c1ccccc1Cl` (centres undefined), for which the activation is -1.81% (inactive).

With `COc1ccccc1-c1nc(C(F)(F)F)c(OC)o1`, the activation is 0.69% (inactive).

As to `Cc1ccc(C2Nc3cccc4cccc(c34)N2)cc1`, the activation was 14.9% (active).

Regarding `Cn1c(=O)n(C)c(=O)n(CC(=O)N2CCCCC2)c1=O`, the activation was -1.79% (inactive).

For `O=C(COc1ccc(Cl)cc1Cl)NCCCNC(=O)c1cnccn1`, the activation is 7.84% (active).

For `S=C(NCCCc1cnc[nH]1)NCCCN(Cc1ccc(Cl)c(Cl)c1)c1ccc(Br)cn1`, the activation is -0.12% (inactive).

In the case of `CCCCNC(=O)N(O)C1N(/N=C/c2ccc(N(C)C)cc2)C(=S)SC1(C)C` (centres undefined), the activation was 1.55% (inactive).

`CCOC(=O)C(=Cc1ccccc1)C(=O)c1ccccc1`: the activation is -4.25% (inactive).

Consider `Cc1noc(C)c1-c1ccc2ncnc(NC(C)c3ccco3)c2c1` (centres undefined), for which the activation is 10.2% (active).

Take `CCOc1ccc(S(=O)(=O)N2CCN(C(=O)c3oc4ccccc4c3C)CC2)cc1`: the activation was 1.62% (inactive).

In the case of `CCN1C(=O)[C@H]2[C@@H](c3ccc(C)cc3)N3C(=O)N(c4cccc(Br)c4)C(=O)[C@@]3(CC)[C@H]2C1=O`, the activation was 5.85% (inactive).

For the compound `Cc1ccc(-c2cc(C(=O)N/N=C/C=C/c3ccccc3)n[nH]2)o1`, the activation is 1.11% (inactive).

For `COc1ccc(-c2cc(NC(C)=O)c3ncc(-c4cc(OC)c(OC)c(OC)c4)n3c2)cn1`, the activation was -2.13% (inactive).

Consider `O=S(=O)(c1ccc(F)cc1)N1CCN(C(=S)NC2CCCC2)CC1`, for which the activation was 3.66% (inactive).

For the compound `O=C1[C@H]2[C@@H](c3ccc(C(F)(F)F)cc3)N[C@]3(CCCN(Cc4ccc(Br)cc4)C3=O)[C@H]2C(=O)N1Cc1ccccc1`, the activation was -7.76% (inactive).

Take `COc1ccccc1CCNC(=O)c1cnccn1`: the activation was 2.62% (inactive).

With `CSc1nc(N)c(C#N)c(-c2ccccc2Cl)c1C#N`, the activation is 16.1% (active).

With `O=C1[C@H]2[C@@H](c3ccc(C(F)(F)F)cc3)N[C@]3(CCCN(Cc4ccc(Cl)cc4)C3=O)[C@H]2C(=O)N1Cc1ccccc1`, the activation is -7.53% (inactive).

As to `CCCCc1ccc(S(=O)(=O)NC(=O)C2(C)CCN2C(=O)c2c(C)noc2C)cc1` (centres undefined), the activation is 1.5% (inactive).

For `CC(C)(C)C(=O)c1cnc(Nc2ccccc2)s1`, the activation is 8.7% (active).

Take `Cc1ccc(C(=O)N2CCC(n3nccc3NC(=O)Nc3cccc(F)c3)CC2)cn1`: the activation was -1.64% (inactive).

With `C[C@H]([C@@H](O)[C@@H](O)[C@@H](C)C(C)(C)C)[C@H]1CC[C@H]2C3CC[C@H]4C[C@H](OS(=O)(=O)O)[C@@H](OS(=O)(=O)O)C[C@]4(C)[C@H]3CC[C@]12C` (some centres undefined), the activation was -1.51% (inactive).

Turning to `CCCCc1nc2c(=O)[nH]c3ccccc3c2o1`, the activation was 3.48% (inactive).

Turning to `CSc1ccc(CN2CCC2(C)C(=O)NCc2ccccc2Br)cc1` (centres undefined), the activation is 0.95% (inactive).

In the case of `Cc1cc(C)nc(SC(C)C(=O)N/N=C/c2cccs2)n1` (centres undefined), the activation is -1.1% (inactive).

With `Cn1cc(S(=O)(=O)Nc2ccc(Cl)cc2Cl)c(=O)n(C)c1=O`, the activation was 1.45% (inactive).

Regarding `CN(C)C(=S)N=c1ssc(=S)n1Cc1ccco1`, the activation is 16.1% (active).

With `CC(C)c1cc(C(=O)O)n[nH]1`, the activation is -1.31% (inactive).

With `CCN(C(=O)COC(=O)C1CCN(S(=O)(=O)c2ccc(C)c(C)c2)CC1)C1CCS(=O)(=O)C1` (centres undefined), the activation is 0.06% (inactive).

On to `COc1ccc([C@@H]2[C@@H]3C(=O)N(C(C)(C)C)C(=O)[C@@H]3[C@]3(Cc4ccccc4)C(=O)N(c4cccc(Br)c4)C(=O)N23)cc1`, for which the activation is 0.35% (inactive).

With `COc1ccc(-c2csc(Nc3cccc(C)n3)n2)cc1OC`, the activation is 0.8% (inactive).

Regarding `Cc1ccc(OCCCCc2c(C)n[nH]c2C)cc1`, the activation was 0.87% (inactive).

On to `O=C(Nc1nnc(S(=O)(=O)N2CCCCCC2)s1)c1cccc(Br)c1`, for which the activation was 11% (active).

Turning to `Cc1cnc(C(=O)OCc2c(C)cc(C(C)(C)C)cc2C)cn1`, the activation was 1.56% (inactive).

`Cc1nc(-c2ccc(F)cc2)c(CC(=O)N2CCN(S(=O)(=O)c3ccc(F)cc3)CC2)s1`: the activation is 1.58% (inactive).

Regarding `CC[C@]12c3[nH]c4ccc(Cl)cc4c3CCN1C(=O)[C@@H](CC(=O)NCCCOC)C[C@@H]2C(=O)N1CCN(C(=O)C2CC2)CC1`, the activation was -1.48% (inactive).

With `COc1ccc(S(=O)(=O)NCCCCOc2ccc(Cl)cc2)cc1`, the activation was 1.56% (inactive).

With `CCOC(=O)[C@@H]1[C@H]2COc3ccc(Br)cc3[C@H]2N2C(=O)N(c3ccc(C)cc3)C(=O)[C@@]12C`, the activation is 0.65% (inactive).

As for `CSc1ccccc1-c1nnc(-c2ccc(Cl)cc2)o1`, the activation was 5.35% (inactive).

In the case of `COc1ccc(-c2cc(C(F)(F)F)nc(S(C)(=O)=O)n2)cc1OC`, the activation was 16.9% (active).

Regarding `Cc1ccc(C)c(NC(=O)c2ccc3nccnc3c2)c1`, the activation is -0.14% (inactive).

Take `CCc1nnc(NC(=O)CSc2nnc(COc3ccc(C#N)cc3)n2-c2ccccc2)s1`: the activation was 0.66% (inactive).

For the compound `Cc1ccc(N=C2SCCCN2C(=O)c2cccc(N3C(=O)CCC3=O)c2)cc1Cl`, the activation was -0.64% (inactive).

For `CCCNC(=O)C1(C)CCCN(Cc2c(C)nn(-c3ccccc3)c2C)C1` (centres undefined), the activation was 0.72% (inactive).

On to `Cc1cc(C(=O)N2CCN(c3ccccn3)CC2)c(C)o1`, for which the activation is 1.36% (inactive).

As to `O=C1N=C(N2CCCC2)S/C1=C\c1cccc(Br)c1`, the activation was 8.18% (active).

Consider `Oc1ccc(C2Nc3cccc4cccc(c34)N2)cc1`, for which the activation is 1.97% (inactive).

With `Cc1ccc(NC(=O)c2ccc(Oc3ncccn3)cc2)cc1`, the activation is 3.47% (inactive).

Regarding `COc1cc(C#Cc2ccc3cc(CCCO)oc(=O)c3c2)cc(OC)c1`, the activation is 7.61% (active).

In the case of `CCN(C[C@H]1N[C@@](Cc2ccccc2)(C(=O)OC)[C@H]2C(=O)N(Cc3ccccc3)C(=O)[C@@H]12)C(=O)c1ccc(C)cc1`, the activation was -1.78% (inactive).

Take `CC(=O)N1c2ccc(S(=O)(=O)N3CCCC(C(=O)Nc4cccc(F)c4)C3)cc2CC1C` (centres undefined): the activation is 1.26% (inactive).

`COc1cc(OC)cc(C(=O)NCCCn2ccnc2)c1`: the activation was 1.13% (inactive).

In the case of `O=C(NC1CCCC1)C(c1ccco1)N(C(=O)c1csnn1)c1ccccc1` (centres undefined), the activation was 0.36% (inactive).

With `CC(=O)CCS(=O)(=O)c1ccc(C)c(C)c1`, the activation was 0.08% (inactive).

Consider `CCN1CCN(c2nc(Nc3cccc(F)c3)nc(N)c2[N+](=O)[O-])CC1`, for which the activation was 3.12% (inactive).

As for `CC1(C(=O)NS(=O)(=O)c2ccccc2Cl)CCN1C(=O)c1cccc(F)c1` (centres undefined), the activation was 1.46% (inactive).

In the case of `CCOC(=O)c1c(C)oc2cc(Br)c(OCC(N)=O)cc12`, the activation is -1.34% (inactive).

Consider `COc1cccc(N(C(=O)c2ccn[nH]2)C2(C(=O)Nc3c(C)cccc3C)CCCCC2)c1`, for which the activation was -6.45% (inactive).

In the case of `CCOc1cc2[nH]c(=O)n(CCC(=O)NCc3ccc(OC)cc3)c(=O)c2cc1OCC`, the activation was 0.9% (inactive).

As to `Cc1ccc(C(=O)NNC(=O)c2cc3cc4ccccc4nc3s2)cc1`, the activation was -0.4% (inactive).

For `O=C(O)c1ccccc1-c1cccc2nncn12`, the activation is 0.6% (inactive).

`O=C1CSC2=NCN(c3ccccc3)CN12`: the activation was 1.46% (inactive).

With `Cc1c(-c2ccccc2)nc(N)c(C#N)c1-c1cccs1`, the activation was 8.43% (active).

Take `CCOc1ccc(Nc2oc(Cc3ccccc3)nc2C#N)cc1`: the activation is 7.76% (active).

On to `CN1CCc2nc(SC(C(=O)O)c3ccccc3)c(C#N)c(-c3cccs3)c2C1` (centres undefined), for which the activation was 1.01% (inactive).

In the case of `COCOCCn1cc(CN2CCS(=O)(=O)N(Cc3ccc(-c4ccccc4)cc3)C(CC(C)C)C2=O)nn1` (centres undefined), the activation was -0.25% (inactive).

For the compound `COCCC(=O)Nc1ccc2c(c1)CN(C(=O)CCOC)CC2`, the activation is 0.49% (inactive).

Consider `O=C(Cc1ccccc1)Nc1ccc(C(=O)Nc2ccccc2C(=O)O)cc1`, for which the activation was -0.24% (inactive).

For `COc1ccccc1CNC(=O)c1ccc(N(C)S(=O)(=O)c2ccc(C)cc2)cc1`, the activation was 0.45% (inactive).

For `CCN1C(=NCCc2cccnc2)N[C@@H](c2ccccc2)[C@H](C(=O)OC)[C@H]1C`, the activation is 1.66% (inactive).

Regarding `CSc1ccc(-c2c(C#N)c(N)nc3c2c(C)nn3-c2ccccc2)cc1`, the activation is 0.67% (inactive).

For `Cn1cc(S(=O)(=O)NC(c2ccccc2)c2ccccc2)c(=O)n(C)c1=O`, the activation was -1.45% (inactive).

As to `CCc1noc(C)c1C(=O)N1CCN(S(=O)(=O)c2cccc(C(F)(F)F)c2)CC1`, the activation is -0.49% (inactive).

Regarding `COc1ccccc1C1=Nc2cccc3cccc(c23)N1`, the activation is 11.7% (active).

On to `CC(C)[C@H](NC(=O)c1ccc(F)cc1)C(=O)OCC(=O)NC(=O)c1cccn1C`, for which the activation was 0.53% (inactive).

As to `Cc1cc(C)n2nc(CNS(=O)(=O)c3c(F)c(F)c(F)c(F)c3F)nc2n1`, the activation was 8.27% (active).

As for `O=C(CSc1nc2[nH]c(=O)[nH]c(=O)c2s1)Nc1cccc(F)c1`, the activation was -0.65% (inactive).

As for `Cc1cccc(N2C(=O)N3[C@H](c4ccc(F)cc4)[C@@H]4C(=O)N(C5CCCCC5)C(=O)[C@@H]4[C@]3(Cc3ccccc3)C2=O)c1`, the activation is 5.49% (inactive).

In the case of `O=C(NCC1(N2CCCCC2)CCCCC1)c1ccc(NS(=O)(=O)c2ccc(F)cc2)cc1`, the activation is 2.54% (inactive).

As for `O=C(NCc1ccco1)c1ccc(Cn2c(=O)c3sccc3n(Cc3ccc(F)cc3)c2=O)cc1`, the activation is 15.4% (active).

Regarding `Cc1noc(C)c1-c1ccc(C(=O)NCc2ccncc2)c2occc12`, the activation was 3.59% (inactive).

As to `Cc1nnc(SCCCn2c(N3CCCCC3)nc3c2c(=O)[nH]c(=O)n3C)s1`, the activation is 3.13% (inactive).

Regarding `CC(=O)N1CC2(C)CN(C(C)=O)CC(C)(C1)C2=O`, the activation was 1.87% (inactive).

Take `COc1ccc(-c2csc(Nc3ccc(O)cc3)n2)cc1`: the activation was 8.06% (active).

Take `CCc1c(-c2ccccc2)nc(N)c(C#N)c1-c1cccs1`: the activation was 3.81% (inactive).

Turning to `c1c2c(cc3sc(N4CCCCC4)nc13)OCCO2`, the activation was -6.92% (inactive).

As to `COc1ccc(OCc2cc(C(=O)NCC3(C)COC3)no2)c(Cl)c1`, the activation was 4.24% (inactive).

For the compound `COc1ccc(C2CC(=O)Nc3sc(=N)c4c(N)c(C#N)c(N)nc4c32)cc1OC` (centres undefined), the activation was 5.47% (inactive).

Source of the values: PubChem BioAssay AID540364 (The Scripps Research Institute Molecular Screening Center, 2011).
